From PubChem BioAssay (NCATS)
Results filed as inconclusive are left out. The source made the active and inactive calls. Calls follow the shape of the dose curve; as a rule, active = well fitted curve in the direction sought with a large enough effect; inconclusive = small, poorly fitted or top-dose-only effect, or another doubt; inactive = no such curve, though single readings can be large; an effect the other way counts as inactive or inconclusive.

Legend:
NIH3T3 = experiment: qHTS assay to identify novel small-molecules to repurpose for Merkel cell carcinoma treatment (AID 1296009); settings: MCC and control cell lines, CellTiter-Glo viability, 72 h; series mostly up to 44.8 µM; also: nearly all actives have a fitted effect of over 60% in size
Method in brief: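 qHTS format: cells treated with library compounds in DMSO across 8 (NPC) or 11 (MIPE) concentrations. Readout after 72 hr at 37 degree celsius was CellTiter-Glo luminescence.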

C33A = experiment: Primary qHTS to identify gynecologic anti-cancer compounds using libraries of approved drugs and bioactive compounds (AID 1345084); settings: Gynecologic cancer cell panel viability, ATPlite luminescence, 48 h; series mostly up to 57.5 µM; also: nearly all actives have a fitted effect of over 55% in size
Method in brief: (§1)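 Cell viability after 48 h drug treatment, ATPlite luminescence readout; five doses.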

CAOV3 = experiment: as above; settings: Gynecologic cancer cell panel viability, ATPlite luminescence, 48 h; series mostly up to 57.5 µM
Method in brief: as §1

CASKI = experiment: as above; settings: Gynecologic cancer cell panel viability, ATPlite luminescence, 48 h; series mostly up to 57.5 µM
Method in brief: as §1

Es-2 = experiment: as above; settings: Gynecologic cancer cell panel viability, ATPlite luminescence, 48 h; series mostly up to 57.5 µM
Method in brief: as §1

HeLa = experiment: as above; settings: Gynecologic cancer cell panel viability, ATPlite luminescence, 48 h; series mostly up to 57.5 µM
Method in brief: as §1

Hek293T = experiment: as above; settings: Gynecologic cancer cell panel viability, ATPlite luminescence, 48 h, control line for the selectivity index; series mostly up to 57.5 µM
Method in brief: as §1

JEG-3 = experiment: as above; settings: Gynecologic cancer cell panel viability, ATPlite luminescence, 48 h; series mostly up to 57.5 µM
Method in brief: as §1

Measured: Potency

C/C=C(\C)C(=O)OC1C=C(C)CC(OC(=O)c2ccc(O)cc2)C2C1(C)CCC2(O)C(C)C (stereo unspecified)
inactive: NIH3T3 | C33A | CAOV3 | CASKI | Es-2 | HeLa | Hek293T | JEG-3

C=C(C(=O)OC)[C@@H]1CC=C2C=CC(=O)[C@H](C)[C@@]2(C)C1
inactive: NIH3T3 | C33A | CAOV3 | CASKI | Es-2 | HeLa | Hek293T | JEG-3

CCN1C(C)(C)CC(Oc2ccc(C(=O)Nc3ccc(NC(=O)Nc4cc(C(C)(C)C)on4)cc3)nc2)CC1(C)C
inactive: NIH3T3 | C33A | CAOV3 | CASKI | Es-2 | HeLa | Hek293T | JEG-3

CCCCc1ccc(NS(=O)(=O)c2ccc(F)cc2)cc1
inactive: NIH3T3 | C33A | CAOV3 | CASKI | Es-2 | HeLa | Hek293T | JEG-3

CCC(C)C1NC(=O)C(Cc2ccccc2)NC(=O)C(CCCCCC(=O)C(O)CO)NC(=O)C2CCCCN2C1=O (stereo unspecified)
inactive: NIH3T3 | C33A | CAOV3 | CASKI | Es-2 | HeLa | Hek293T | JEG-3

Cc1cc(NC(=O)NCCN2CCC(O)(Cc3ccccc3)CC2)c2ccccc2n1
inactive: NIH3T3 | C33A | CAOV3 | CASKI | Es-2 | HeLa | Hek293T | JEG-3

CCCCCCCOc1cc2c(cc1/C(C)=C/c1ccc(C(=O)O)cc1)C(C)(C)CCS2(=O)=O
inactive: NIH3T3 | C33A | CAOV3 | CASKI | Es-2 | HeLa | Hek293T | JEG-3

C=C1C(=O)OC2C1CCC1(C)C(O)CC=C(C)C21 (stereo unspecified)
inactive: NIH3T3 | C33A | CAOV3 | CASKI | Es-2 | HeLa | Hek293T | JEG-3

O=C(N[C@H]1CCN(C(=O)c2cc(C(F)(F)F)cc(C(F)(F)F)c2)[C@H](Cc2ccc(Cl)cc2)C1)c1ccnc2ccccc12
inactive: NIH3T3 | C33A | CAOV3 | CASKI | Es-2 | HeLa | Hek293T | JEG-3

CC#CCn1c(N2CCCC(N)C2)nc2c1c(=O)n(Cc1nc(C)c3ccccc3n1)c(=O)n2C (stereo unspecified)
inactive: NIH3T3 | C33A | CAOV3 | CASKI | Es-2 | HeLa | Hek293T | JEG-3

CC#C[C@@H](CC(=O)O)c1ccc(OCc2ccc(CN3CCC4(C=Cc5ccccc54)CC3)s2)cc1
inactive: NIH3T3 | C33A | CAOV3 | CASKI | Es-2 | HeLa | Hek293T | JEG-3

Cn1cc(C2=C(c3coc4ccccc34)C(=O)NC2=O)c2cc(Br)ccc21
inactive: NIH3T3 | C33A | CAOV3 | CASKI | Es-2 | HeLa | Hek293T

COc1ccc(CCN(C)CCCOc2nsc(-c3ccccc3)n2)cc1OC
inactive: NIH3T3 | C33A | CAOV3 | CASKI | Es-2 | HeLa | Hek293T | JEG-3

CCc1c(Cl)c(O)c(Cl)c(O)c1C(=O)O[C@H]1[C@H](O)[C@H](OC)[C@H](OC/C2=C\C=C\C[C@H](O)/C(C)=C\[C@H](CC)[C@@H](O[C@@H]3OC(C)(C)[C@@H](OC(=O)C(C)C)[C@H](O)[C@@H]3O)/C(C)=C/C(C)=C/C[C@@H]([C@@H](C)O)OC2=O)O[C@@H]1C
inactive: NIH3T3 | C33A | CAOV3 | CASKI | Es-2 | HeLa | Hek293T | JEG-3

CCN(CC)C(=O)C(c1ccccc1)N1CCN(c2ccc(NC(=O)c3ccccc3-c3cccnc3)cc2F)CC1 (stereo unspecified)
inactive: NIH3T3 | C33A | CAOV3 | CASKI | Es-2 | HeLa | Hek293T | JEG-3

CN1CCN(C2=Nc3ccccc3Nc3ccc(OS(=O)(=O)C(F)(F)F)cc32)CC1
inactive: NIH3T3 | C33A | CAOV3 | CASKI | Es-2 | HeLa | Hek293T | JEG-3

Cn1nc(C(C)(C)C)cc1C(=O)N[C@@H](Cc1cccc(Cl)c1)C(=O)NCC#N
inactive: NIH3T3 | C33A | CAOV3 | CASKI | Es-2 | HeLa | Hek293T | JEG-3

COc1cc(/C=C2\CC[C@H]3COC[C@@H](c4cc(F)c(F)c(F)c4)N3C2=O)ccc1-n1cnc(C)c1
inactive: NIH3T3 | C33A | CAOV3 | CASKI | Es-2 | HeLa | Hek293T | JEG-3

CC(C)(C)c1ccc2c(c1)CC[C@H]2NC(=O)Nc1cccc2[nH]ncc12
inactive: NIH3T3 | C33A | CAOV3 | CASKI | Es-2 | HeLa | Hek293T | JEG-3
